High-throughput results: PubChem BioAssay, National Center for Advancing Translational Sciences (NCATS)
TrxR1 substrate: rat thioredoxin reductase 1 substrate activity | 390,000 compounds, 0.01% hits | Potency, µM (top dose mostly 114 µM), inactives show at the top dose activity change, negative = substrate turnover | purified TrxR1 substrate turnover, NADPH consumption readout | O89049 | AID 588456; also: potency is read from the fitted curve at half-maximal effect; nearly all actives have a fitted effect of over 50% in size
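Rat TrxR1, dispensed at 90 nM, was prereduced with 400 uM NADPH (final) for 5 min at ~22 deg C, then incubated with compound 15 min before 400 uM selenite. A first-read NADPH fluorescence drop versus no-compound background flagged substrates.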
TrxR1 inh: rat TrxR1 inhibition; O89049; recombinant rTrxR1, NADPH fluorescence consumption, selenite substrate; Potency, µM (highest dose often 114 µM), for inactives: at the highest dose activity change, negative = inhibition, usual class: inhibitors; 390,000 compounds, 1% hits; AID 588453; also: potency is read from the fitted curve at half-maximal effect; nearly all actives have a fitted effect of over 65% in size
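Rat TrxR1 (90 nM in the dispensed reagent) was pre-reduced with 400 uM NADPH for 5 min at room temperature, then incubated with compound for 15 min. After 400 uM selenite was added, NADPH fluorescence (Ex 340/Em 450 nm) was followed for 8 min.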
PKM2 activator: increases activity of human pyruvate kinase M2 | P14618 | purified PKM2, Kinase-Glo ATP luminescence, activation; response scale: 0% is enzyme alone, no compound | Potency, µM (highest dose often 57.5 µM), for inactives: at the highest dose activation, hits mostly activators | 260,000 compounds, 0.34% hits | AID 1631; also: potency is read from the fitted curve at half-maximal effect; nearly all actives have a fitted effect of over 55% in size
Target sequence (P14618 whole entry, looked up): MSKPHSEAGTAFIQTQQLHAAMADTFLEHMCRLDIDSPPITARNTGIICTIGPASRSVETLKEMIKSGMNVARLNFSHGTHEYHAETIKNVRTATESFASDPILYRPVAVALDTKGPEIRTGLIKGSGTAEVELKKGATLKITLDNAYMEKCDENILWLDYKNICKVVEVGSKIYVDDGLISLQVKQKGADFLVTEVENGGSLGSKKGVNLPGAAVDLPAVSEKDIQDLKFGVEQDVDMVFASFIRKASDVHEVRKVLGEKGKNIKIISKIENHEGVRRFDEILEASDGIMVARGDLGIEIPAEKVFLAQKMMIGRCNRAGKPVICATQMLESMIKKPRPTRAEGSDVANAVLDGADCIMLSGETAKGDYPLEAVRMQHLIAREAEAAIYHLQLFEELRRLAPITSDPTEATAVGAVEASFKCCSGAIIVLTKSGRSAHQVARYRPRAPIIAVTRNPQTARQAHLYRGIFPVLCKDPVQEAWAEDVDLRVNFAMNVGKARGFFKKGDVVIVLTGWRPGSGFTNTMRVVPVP
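Purified hPK-M2 (>95%) run at intermediate activity with 0.1 mM ADP and 0.5 mM PEP in 50 mM imidazole pH 7.2, KCl, MgCl2; 1 h room temperature. ATP formed read by Kinase-Glo luminescence; normalized to uninhibited and no-enzyme controls.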
GALK inh: blocks human galactokinase activity; P51570; Purified GALK, Kinase-Glo residual ATP luminescence; Potency, µM (doses to about 57.5 µM), without a hit: at the highest dose activity change, negative = inhibition, most hits filed as inhibitors; 270,000 compounds, 0.007% hits; AID 1868; also: potency is read from the fitted curve at half-maximal effect
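Kinase-Glo Plus luminescence measured ATP left after a 1 h room-temperature reaction. The reaction used 5 nM GALK, 100 uM galactose and 35 uM ATP at pH 8.0 (20 mM HEPES, 5 mM MgCl2, 60 mM NaCl, 1 mM DTT, 0.01% BSA).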
PI4K2A inh: blocks human PI4K2A kinase activity; purified PI4K2A, ADP-Glo luminescence, 1 h; active compounds read low; activity change, negative = inhibition, % at 76.9 µM; 420,000 compounds, 0.13% hits; Q9BTU6; in the data active = activity change below about -50%; inconclusive = mostly about -30% to -49%;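 also: -100% = wells without enzyme as full effect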
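Compounds are screened against recombinant PI4K2A using PI as substrate and ATP, the latter dispensed at 300 microM. Reactions run one hour at ambient temperature before ADP-Glo detection; full inhibition defined by wells lacking enzyme.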
An asterisk follows results filed as active; [ ] = another dose, or the depositor's remark. This is a sample that favours compounds with a hit; in the whole collection about 1.2% have one here. Unless noted, calls follow the shape of the dose curve; as a rule, active = well fitted curve in the direction sought with a large enough effect; inconclusive = small, poorly fitted or top-dose-only effect, or another doubt; inactive = no such curve, though single readings can be large; an effect the other way counts as inactive or inconclusive. Unless noted, % is scaled to controls: 0 for no effect and ±100 for the full control effect.

`CN(CC(=O)O)c1ccc(/C=C2\C=Cc3ccccc32)cc1` gave TrxR1 substrate 1% and TrxR1 inh inconclusive.
O=C(c1ccc(NS(=O)(=O)c2cccc3cccnc23)cc1)N1CCCCC1 was read as TrxR1 substrate 2%, TrxR1 inh 34%, PKM2 activator 16µM*, GALK inh 0% and PI4K2A inh -1.
Cc1sc2ccccc2[n+]1Cc1ccccc1 was read as TrxR1 substrate 7% and TrxR1 inh 2%.
`O=C(NCCc1ccccc1)c1ccc2nc(-c3ccco3)c(-c3ccco3)nc2c1` gave TrxR1 substrate -1%, TrxR1 inh 3.2µM*, PKM2 activator 6%, GALK inh 0% and PI4K2A inh -24.
For Cc1cc(C)n2cc(CSc3nnnn3-c3ccc(Cl)cc3)nc2n1 the results were TrxR1 substrate 10%[57.1 µM], TrxR1 inh 9%[57.1 µM], PKM2 activator 16µM*, GALK inh 2% and PI4K2A inh 9.
Screening CCOC(=O)c1ccc(-n2c(CCC(=O)O)ccc2-c2ccccc2)cc1O returned TrxR1 substrate 2%, TrxR1 inh 50µM* and PI4K2A inh -3.
`O=C(OC[C@H]1O[C@@H](OC(=O)c2cc(O)c(O)c(OC(=O)c3cc(O)c(O)c(O)c3)c2)[C@H](OC(=O)c2cc(O)c(O)c(OC(=O)c3cc(O)c(O)c(O)c3)c2)[C@@H](OC(=O)c2cc(O)c(O)c(OC(=O)c3cc(O)c(O)c(O)c3)c2)[C@@H]1OC(=O)c1cc(O)c(O)c(OC(=O)c2cc(O)c(O)c(O)c2)c1)c1cc(O)c(O)c(OC(=O)c2cc(O)c(O)c(O)c2)c1` gave TrxR1 substrate -5% and TrxR1 inh inconclusive.
O=C(c1cc(C2CC2)on1)N(C1CCCCC1)C1CCOCC1 was read as PI4K2A inh -1.
Screening O=C(NCc1ccco1)/C(=C/c1ccco1)NC(=O)c1ccc(Br)o1 returned TrxR1 substrate -7%, TrxR1 inh 50µM*, PKM2 activator 1%, GALK inh 1% and PI4K2A inh -4.
Screening COc1ccc(S(=O)(=O)N(CC(=O)N(C)Cc2ccccc2)c2ccc(Cl)cc2)cc1 returned TrxR1 substrate 5%, TrxR1 inh 17% and PI4K2A inh -7.
CCn1c(SCC(=O)Nc2ccc3c(c2)c2ccccc2n3CC)nnc1-c1ccco1 was read as TrxR1 substrate 0%, TrxR1 inh 2.8µM*, PKM2 activator -5%, GALK inh 4% and PI4K2A inh -15.
For C=C1C(=O)[C@@]23[C@H](O)C[C@@H]4C(C)(C)CC[C@H](O)[C@]4(C)[C@@H]2C[C@H](O)[C@@H]1[C@H]3O the results were TrxR1 substrate 7%, TrxR1 inh 16µM*, PKM2 activator -3% and PI4K2A inh -3.
For Cc1ccc2nc(/C(C#N)=C\c3ccc([N+](=O)[O-])o3)[nH]c2c1 the results were TrxR1 substrate 5%[57.1 µM], TrxR1 inh inconclusive, PKM2 activator -5%, GALK inh 0% and PI4K2A inh 14.
`CC1CCCC(C)N1C(=O)COC(=O)/C=C/c1ccco1` (stereo unspecified) gave TrxR1 substrate 3%, TrxR1 inh 50µM* and PI4K2A inh -10.
`CCNc1ccc(Br)cc(C(=O)/C=C/c2ccc(Cl)cc2Cl)c1=O` gave TrxR1 substrate 0%, TrxR1 inh 8.9µM*, PKM2 activator 14%, GALK inh -5% and PI4K2A inh 6.
Screening CC(=O)Oc1ccc(C)cc1 returned PI4K2A inh 1.
`O=C(CSCC(=O)OCn1nnc2ccccc2c1=O)Nc1ccc(Cl)cc1` gave TrxR1 substrate 1%, TrxR1 inh 18µM*, PKM2 activator 6%, GALK inh -2% and PI4K2A inh 1.
Screening Cc1cc(N)cc(C)c1-c1c(Br)cc(N)cc1Br returned TrxR1 substrate -7%, TrxR1 inh -5% and PI4K2A inh -3.
For O=c1cc(CO)oc(C(Nc2ccccn2)c2ccc(F)cc2)c1O (stereo unspecified) the results were TrxR1 substrate -3%, TrxR1 inh 8.9µM*, PKM2 activator 11%, GALK inh -2% and PI4K2A inh -7.
`CCN(CC)c1ccc(/C=C2\SC(=O)N(C(C)C)C2=O)o1` gave TrxR1 substrate -19%[57.1 µM], TrxR1 inh 4µM*, PKM2 activator 13µM*, GALK inh -4% and PI4K2A inh 3.
For O=C(OCCNc1ncc(C(F)(F)F)cc1Cl)c1ccc(S(=O)(=O)N2CCOCC2)cc1 the results were TrxR1 substrate 7%[57.1 µM], TrxR1 inh 11%, PKM2 activator 20µM*, GALK inh 3% and PI4K2A inh 2.
`O=C(c1ccco1)N1CCc2ccccc21` gave TrxR1 substrate 2%, TrxR1 inh 12%, PKM2 activator -12%, GALK inh 1% and PI4K2A inh -4.
Screening COc1cccc(Cn2c(CNC(=O)Cc3cccc(C)c3)nc3cccnc32)c1 returned TrxR1 substrate 3%[57.1 µM], TrxR1 inh 35%[57.1 µM] and PI4K2A inh -3.
Screening CC1=C(C)CS(=O)N(S(=O)(=O)c2ccccc2)C1 (stereo unspecified) returned TrxR1 substrate -1%[57.1 µM], TrxR1 inh 31%[57.1 µM], PKM2 activator 8%, GALK inh 0% and PI4K2A inh -13.
For Cc1ccc2c(c1C)NC(C(=O)O)C1CC=CC21 (stereo unspecified) the results were TrxR1 substrate 13%, TrxR1 inh 2.5µM*, PKM2 activator -8%, GALK inh 2% and PI4K2A inh -18.
COc1ccccc1-c1nc(S(=O)(=O)c2ccc(Cl)cc2)c(N2CCCCCC2)o1 was read as TrxR1 substrate 9%, TrxR1 inh 24% and PI4K2A inh -2.
Screening CC(=O)N1CCC2(CC1)C(C#N)=C(N)OC1=C2C(=O)CC(C)(C)C1 returned TrxR1 substrate 1%, TrxR1 inh -5%, PKM2 activator -2%, GALK inh -1% and PI4K2A inh -2.
Screening COc1ccc(C(C)=O)cc1COC(=O)CCNS(=O)(=O)c1ccc(C)cc1 returned TrxR1 substrate 2%, TrxR1 inh inconclusive and PI4K2A inh 3.
`Cc1ccc(CN(C)C(=O)c2ccccc2Oc2ccccc2)o1` gave TrxR1 substrate 7%, TrxR1 inh 11µM*, PKM2 activator 28µM*, GALK inh -1% and PI4K2A inh 2.
`Cc1ccc(C)c(S(=O)(=O)N2CCN(C(=O)/C=C/c3ccco3)CC2)c1` gave TrxR1 substrate 2%, TrxR1 inh 7.9µM* and PI4K2A inh inconclusive.
`Cc1ccc(C(=O)NCc2ccco2)cc1Br` gave TrxR1 substrate 1%, TrxR1 inh 18µM*, PKM2 activator 5%, GALK inh 0% and PI4K2A inh -7.
